A selection: hits, their analogues and other compounds. The true share with any hit is near 5.4%.
GASC-1 inh: inhibitors of human GASC-1 (JMJD2C) demethylase; AID 2099; actives 0.069% (n = 330,000); inhibition, % at 2.35 µM; GST-JMJD2C(1-420) H3K9me3 demethylation, DELFIA europium;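 active = more than half of a compound's replicate wells show inhibition beyond 50%, single wells judged on their own value; inconclusive = some, but no more than half, of replicates pass 50% inhibition; inactive = no replicate passes 50% inhibition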;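 note: signal counts dimethyl H3K9 product captured on neutravidin plate; 0% = median of DMSO wells and 100% = 0.3 times that DMSO median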
Target sequence (Q9H3R0 1-420 limits assumed): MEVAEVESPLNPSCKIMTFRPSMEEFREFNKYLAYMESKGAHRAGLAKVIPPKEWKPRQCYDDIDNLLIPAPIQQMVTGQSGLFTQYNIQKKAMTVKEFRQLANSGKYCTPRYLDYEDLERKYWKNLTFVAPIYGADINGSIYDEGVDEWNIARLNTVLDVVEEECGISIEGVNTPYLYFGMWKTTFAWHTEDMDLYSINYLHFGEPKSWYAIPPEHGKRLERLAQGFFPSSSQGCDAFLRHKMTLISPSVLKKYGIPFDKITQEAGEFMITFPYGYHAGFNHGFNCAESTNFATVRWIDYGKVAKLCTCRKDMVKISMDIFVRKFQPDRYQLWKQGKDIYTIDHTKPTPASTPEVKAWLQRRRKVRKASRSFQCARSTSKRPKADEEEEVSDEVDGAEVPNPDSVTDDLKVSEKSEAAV
ALR inh: human ALR oxidase inhibition via reduced H2O2; actives 3.8% (n = 290,000); AID 485317; inhibition, % (no concentration beside the values); P55789; purified ALR, DTT oxidation, H2O2 HRP-luminol luminescence;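 active = mean replicate inhibition above about 79%, with every replicate also reaching it, limit read from the data; inconclusive = only one of the two criteria met; inactive = mean below limit and not every replicate reaching it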
Target sequence (P55789 whole entry, looked up): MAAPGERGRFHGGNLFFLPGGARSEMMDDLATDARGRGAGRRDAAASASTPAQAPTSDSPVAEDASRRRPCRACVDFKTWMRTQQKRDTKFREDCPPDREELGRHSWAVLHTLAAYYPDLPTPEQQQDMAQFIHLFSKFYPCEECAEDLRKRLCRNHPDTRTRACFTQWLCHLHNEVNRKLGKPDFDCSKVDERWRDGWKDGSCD
MIN6 prolif-1: induces beta-cell replication in MIN6 cells; MIN6 cells proliferation, ATPlite luminescence, 48 h; cells starved in 0.2% serum; 100% = growth in 10% serum; proliferation, % at 10 µM; actives 0.29% (n = 330,000); AID 2380;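 active = compounds whose signal lies at least 3.5 SD above the mean of all wells on their plate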;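 note: 0% = DMSO-treated cells in low-serum medium and 100% = 10% serum control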
M18AAP inhibitor: blocks P. falciparum M18 aspartyl aminopeptidase; inhibition, % at 7.35 µM; actives 1.2% (n = 290,000); AID 1822; recombinant PfM18AAP, H-Glu-NHMec fluorogenic cleavage;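 active = inhibition above the campaign mean inhibition over all tested compounds plus 3 SD, cut at about 28% in these data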;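 note: 0% = plate median of test compound wells and 100% = 2 mM ZnCl2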
Exocytosis inh: lytic granule exocytosis inhibition | actives 0.66% (n = 360,000) | inhibition, % at 10 µM | AID 651702 | TALL-104 LAMP-1 surface exposure, flow cytometry; cells stimulated with thapsigargin and PMA;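 active = inhibition above about 55%, limit read from the data; inconclusive = no clear call, values can overlap the other calls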
SMARCA2 activ: activators of SMARCA2 function; MG213 cells, MMTV-luciferase reporter, dexamethasone, overnight; activation, % at 9.1 µM; actives 1% (n = 370,000); AID 652017; in the data active = activation above about 7.8%;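 note: 0% = vehicle wells and 100% = reference activator wells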
MIN6 prolif-2: MIN6 beta-cell replication induction, confirmed. shares compounds with MIN6 prolif-1. MIN6 beta-cell proliferation, ATPlite luminescence, 48 h; cells kept in 0.2% serum; scaled between 0.2% and 10% serum. AID 463095. proliferation increase, % at 50 µM. 920 tested, under 10 active;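 active = proliferation increase above 40% at any of the four tested concentrations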
Active calls of the source: *; ? = inconclusive; · = no result given.

SMILES	GASC-1 inh	ALR inh	MIN6 prolif-1	M18AAP inhibitor	Exocytosis inh	SMARCA2 activ	MIN6 prolif-2
CCOC(=O)/C(C(=Nc1ccccc1)Nc1ccccc1)=C(\C)O	1	1	7.0*	1	-3	0	-5
COC(=O)[C@]12C[C@H](CC(=O)N3CCSCC3)C(=O)N(CCc3ccc(OC)c(OC)c3)C1=C[C@H](C1CCCC1)O[C@@H]2C	·	·	·	·	·	-2	·
O=S1(=O)c2c(cccc2N2CCSCC2)Oc2ccccc2CN1Cc1cn(Cc2ccc(Cl)cc2)nn1	·	·	·	·	·	-2	·
CCn1ncc(S(=O)(=O)N2CCN(c3cccc(OC)c3)CC2)c1C	7	47	-1	-4	-1	-3	·
Cc1ccc(-n2nnnc2CNC(=O)C2CC(=O)N(c3ccc(F)cc3)C2)cc1C (stereo unspecified)	-23	-3	12*	·	-4	-1	1
COc1cc2cccc(OC)c(=O)c2c(O)c1OC	17	·	-2	2	18	0	·
CCCC[C@H](C(=O)N(C)c1ccccc1)[C@@H](O)c1ccc(C(C)=O)cc1	·	·	·	·	·	2	·
COc1ccc(-n2cc(-c3ccc(Br)cc3)[nH]c2=S)cc1	12	67	-1	14	-3	3	·
CCN=C1NC(c2cccc(F)c2)C(C(=O)OC)=C(C)N1Cc1ccccc1C(F)(F)F (stereo unspecified)	·	·	·	·	·	-7	·
Cc1ccn2c(NC(=O)c3cccs3)c(-c3ccccc3)nc2c1	2	-1	-2	-3	-8	-2	·
O=C(NCCCn1ccnc1)/C(=C\c1cccs1)NC(=O)c1ccccc1	0	-4	6.7*	1	1	2	2
CC(=O)Nc1ccc(NC(=O)C2CCCCC2C(=O)O)cc1 (stereo unspecified)	0	-6	-4	1	-1	-2	·
CC(C)c1nc2sc3c(SCC(N)=O)ncnc3c2c2c1CCC2	6	·	5.1*	-3	0	-1	5
Nc1ccc(-c2nnnn2-c2ccc(N)cc2)cc1	-5	·	5.3*	-11	-4	-1	-3
CC(NC(=O)c1ccco1)C(c1cccs1)N1CCN(c2ccccc2F)CC1 (stereo unspecified)	-1	5	-1	1	-1	-2	·
O=C(CSc1nc(O)c(C2CCCCC2)c(=O)[nH]1)N1CCOCC1	-5	15	2	2	-11	2	·
COc1ccc(N2C(=NC(=O)C3CCCCC3)SC3CS(=O)(=O)CC32)cc1Cl (stereo unspecified)	4	-3	0	-1	0	-3	·
O=C(CSc1nnc(-c2cccnc2)n1Cc1ccco1)c1ccc2ccccc2c1	5	-12	-3	-16	-10	-1	·
COc1ccc2c(c1)c(C(C)=O)c(C)n2-c1ccc(C(C)=O)cc1	-7	·	-1	1	-12	0	·
COc1cccc(-c2cc3nc(NCc4ccc(C)cc4C)n(C)c(=O)c3s2)c1	·	·	·	·	9	-2	·
COC(=O)c1ccc(Cn2nnc3c(=O)[nH]c(C4CCCN(S(=O)(=O)c5ccc(C)cc5)C4)nc32)cc1 (stereo unspecified)	-2	-7	11*	-8	28	-1	-2
CC(C)c1nc(CN2CCCCC2)cc(=O)[nH]1	-6	-4	8.9*	4	0	-3	0
CCOc1ccc(-n2c(SCC(=O)Nc3cccc4ccccc34)nnc2-c2ccccc2)cc1	·	·	·	·	·	-1	·
C[C@@H]1COc2cc(Br)ccc2S(=O)(=O)N1Cc1cn(Cc2ccc(Br)cc2)nn1	·	·	·	·	·	-3	·
COC(=O)c1ccccc1NC(=O)c1cc(-c2ccc(C)cc2)on1	7	-2	8.3*	-4	0	·	0
SMILES	GASC-1 inh	ALR inh	MIN6 prolif-1	M18AAP inhibitor	Exocytosis inh	SMARCA2 activ	MIN6 prolif-2
O=C(CCS(=O)(=O)c1cc2c(cc1Br)CCN2C(=O)C1CC1)N1CCN(c2ccccn2)CC1	·	·	·	·	·	0	·
COc1cccc(CNC2CCCc3ccccc32)c1OC (stereo unspecified)	11	-1	9.1*	-6	4	-1	-3
O=C(NCc1ccc(F)cc1)C(c1ccco1)N(C(=O)c1csnn1)c1ccccc1 (stereo unspecified)	-11	-16	11*	10	-5	-2	-4
Cc1c(NC(=O)C(C)OC(=O)CC2CC3CCC2C3)c(=O)n(-c2ccccc2)n1C (stereo unspecified)	-3	0	9.1*	2	0	-3	-2
CCOC(=O)C(=O)N1CCC(C(=O)NC2CCCc3ccccc32)CC1 (stereo unspecified)	·	·	·	·	·	-7	·
COc1ccccc1CNC(=O)CSc1ccc(-c2cccs2)nn1	11	·	7.8*	-15	-1	-6	-2
CCN(CC)S(=O)(=O)c1ccc2c3c(cccc13)C(=O)N2	1	-14	11*	5	6	-2	0
Cc1cc(C)c(NC(=O)COC(=O)CSc2ccc(Br)cc2C)c(C)c1	-71	-2	-4	-1	-2	-3	·
COC(=O)[C@]12C[C@H](CC(=O)NCc3ccc(C)o3)C(=O)N(Cc3ccccc3)C1=C[C@H](C1CCCC1)O[C@@H]2C	·	·	·	·	·	-8	·
COc1cccc(C(C(=O)NC2CCCCC2)N(C(=O)c2ccco2)c2ccc(-n3cnnn3)c(C)c2)c1 (stereo unspecified)	13	0	7.7*	1	1	-3	-2
CCOc1ccccc1NC(=O)Cn1c(=O)c(OCC)nc2cnccc21	-9	-7	12*	-2	6	·	1
COc1ccc(-c2nnc(SCC(=O)N3CCOCC3)o2)cc1OC	25	-3	8.5*	-10	-5	2	2
CCOc1ccc(NC(=O)CN(C)C(=O)c2cc(S(=O)(=O)N3CCCCC3)ccc2C)cc1OCC	-39	-2	12*	·	8	1	5
CCC(=O)N1CCc2cc(S(=O)(=O)CCC(=O)Nc3cccc(F)c3)ccc21	45	98*	8.9*	1	0	-2	-5
O=C(O)c1ccccc1SC1CC(=O)N(C2CCCCC2)C1=O (stereo unspecified)	2	4	9.9*	15	4	·	-6
C=CCOn1c(=O)c(-c2ccc(F)cc2)[n+]([O-])c2ccccc21	10	·	11*	1	2	-1	3
CNC(=S)N(CCc1c(C)[nH]c2ccc(C)cc12)Cc1cccnc1	-5	·	13*	-13	16	-2	-4
Cc1ccsc1/C=N/NC(=O)CNC(=O)c1cccc([N+](=O)[O-])c1C	-2	-1	8.1*	-4	-3	1	-2
CC(C)CNc1ccc2c(c1)OC[C@H](C)NS2(=O)=O	·	·	·	·	·	-2	·
CCN(CC)C(=O)Oc1cc(COC)nc(-c2ccccc2)n1	-6	4	5.3*	3	-7	-3	1
Fc1cnc(N2CCOCC2)nc1N1CCOCC1	-8	-16	-2	-3	-3	0	·

High-throughput results from PubChem BioAssay.
